SMILES strings stand for the structures. About 14,000 (4.5%) of roughly 310,000 compounds showed an effect of 50% or more. Effects have a minus sign here. The entries come from a sample that favours strong results as a whole.

The results in this text go back to paper PMC4336329 (PLoS ONE, 2015).
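Further: peak tail current of the secondary pulse compared with the same well before compound.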

The assay deals with human ether-à-go-go-related gene (hERG) potassium channel (human, UniProt Q12809). Briefly: primary screen, population patch clamp on CHO cells stably expressing hERG; higher = less effect of the substance.
human ether-à-go-go-related gene (hERG) potassium channel, sequence (Q12809 whole entry, looked up): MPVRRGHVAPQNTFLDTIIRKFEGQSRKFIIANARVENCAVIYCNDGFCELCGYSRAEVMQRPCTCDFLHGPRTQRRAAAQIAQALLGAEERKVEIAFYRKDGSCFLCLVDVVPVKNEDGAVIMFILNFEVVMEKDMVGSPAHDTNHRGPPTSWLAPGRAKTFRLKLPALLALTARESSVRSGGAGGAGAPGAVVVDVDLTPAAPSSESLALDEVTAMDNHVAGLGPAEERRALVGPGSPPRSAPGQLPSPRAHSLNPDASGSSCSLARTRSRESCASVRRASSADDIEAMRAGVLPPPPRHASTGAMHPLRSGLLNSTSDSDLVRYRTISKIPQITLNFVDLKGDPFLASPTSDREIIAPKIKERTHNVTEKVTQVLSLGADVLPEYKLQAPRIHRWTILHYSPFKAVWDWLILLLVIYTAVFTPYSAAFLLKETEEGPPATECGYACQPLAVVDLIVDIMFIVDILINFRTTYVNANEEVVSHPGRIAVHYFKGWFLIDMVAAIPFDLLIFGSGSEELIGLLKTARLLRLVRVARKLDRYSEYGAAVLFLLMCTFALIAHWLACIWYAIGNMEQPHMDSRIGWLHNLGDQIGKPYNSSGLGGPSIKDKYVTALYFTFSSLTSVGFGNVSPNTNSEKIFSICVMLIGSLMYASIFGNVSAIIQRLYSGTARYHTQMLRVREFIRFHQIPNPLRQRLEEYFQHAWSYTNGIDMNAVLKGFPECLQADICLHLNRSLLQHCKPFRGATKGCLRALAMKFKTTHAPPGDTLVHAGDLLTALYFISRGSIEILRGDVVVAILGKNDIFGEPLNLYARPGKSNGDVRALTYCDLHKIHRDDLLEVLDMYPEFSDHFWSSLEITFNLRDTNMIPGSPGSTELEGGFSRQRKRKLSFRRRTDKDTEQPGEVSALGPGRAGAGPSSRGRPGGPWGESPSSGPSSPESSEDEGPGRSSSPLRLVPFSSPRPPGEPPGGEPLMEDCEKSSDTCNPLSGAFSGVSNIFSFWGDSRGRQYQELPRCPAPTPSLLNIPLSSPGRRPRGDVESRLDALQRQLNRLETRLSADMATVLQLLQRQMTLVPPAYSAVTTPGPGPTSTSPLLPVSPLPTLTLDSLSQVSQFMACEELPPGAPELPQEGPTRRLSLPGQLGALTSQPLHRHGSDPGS
As to `COc1ccc2c(CC(=O)NCCN3C(=O)S/C(=C\c4cccnc4)C3=O)coc2c1`, the “hERG current change (%, negative = inhibition) at 10uM” value amounted to -9.62%.

Consider `CCc1nnc(NC(=O)CSc2ccc(-c3ccc(C)cc3)nn2)s1`, for which the “hERG current change (%, negative = inhibition) at 10uM” value was 9.49%.

Consider `CCOC(=O)CSc1nnc(-c2ccccc2NC(=O)c2ccccc2)o1`, for which the “hERG current change (%, negative = inhibition) at 10uM” value was determined as 12.2%.

Turning to `COc1ccc(S(=O)(=O)N2CCCCCC2)cc1C(=O)NCCc1ccc(F)cc1`, the “hERG current change (%, negative = inhibition) at 10uM” value was -31.4%.

For `O=C(NC1CCN(Cc2ccccc2)CC1)c1ccc(Cl)cc1Cl`, the “hERG current change (%, negative = inhibition) at 10uM” value is reported as -75%.

Take `CCOC(=O)C1CCCN(C(=O)C2CCN(c3nnc(-n4cccc4)s3)CC2)C1` (stereo not drawn): the “hERG current change (%, negative = inhibition) at 10uM” value is -48.6%.

For the compound `COc1ccc2sc(N(CCCN(C)C)C(=O)c3ccc(C(=O)c4ccccc4)cc3)nc2c1.Cl`, the “hERG current change (%, negative = inhibition) at 10uM” value is recorded as -77.3%.

As to `CCC(=O)N1CCc2cc(S(=O)(=O)NC(CC(C)C)C(=O)N3CCc4ccccc43)ccc21` (stereo not drawn), the “hERG current change (%, negative = inhibition) at 10uM” value is on record as -2.28%.

As to `Br.C=CCn1c(C)csc1=Nc1ccccc1C`, the “hERG current change (%, negative = inhibition) at 10uM” value is recorded as 4.02%.

For `CCN(Cc1ccccc1)C(=O)c1cc(COc2c(F)cccc2F)on1`, the “hERG current change (%, negative = inhibition) at 10uM” value is given as 3.85%.

For the compound `CC(=O)NCc1nnc2c3ccccc3c(-c3ccccc3)nn12`, the “hERG current change (%, negative = inhibition) at 10uM” value is reported as -31.9%.

`COC(=O)C1CCN(C(=O)c2cc3ccccc3oc2=O)CC1`: the “hERG current change (%, negative = inhibition) at 10uM” value stood at -7.44%.

As for `CC[C@@H](C)C(NC(=O)OC(C)(C)C)c1cn([C@@H](Cc2ccc(O)cc2)C(=O)N2CCN(C(=O)OC(C)(C)C)CC2)nn1` (stereo partly drawn), the “hERG current change (%, negative = inhibition) at 10uM” value was -70%.

On to `COc1cc(OC)cc(C(=O)NCc2cc(C)nc3ccccc23)c1`, for which the “hERG current change (%, negative = inhibition) at 10uM” value is reported as -2.16%.

For `COc1ccc(NC(=O)c2ccc(NCCCN3CCOCC3)c([N+](=O)[O-])c2)cc1`, the “hERG current change (%, negative = inhibition) at 10uM” value is on record as -3.71%.

`Cc1ccc(Cn2cc(S(=O)(=O)c3ccc(C(C)C)cc3)c(=O)c3cc4c(cc32)OCO4)cc1`: the “hERG current change (%, negative = inhibition) at 10uM” value worked out at -8.58%.

In the case of `C/C(=N\NC(=O)c1nc2ccccn2c1C)c1cccc([N+](=O)[O-])c1`, the “hERG current change (%, negative = inhibition) at 10uM” value is recorded as -23.4%.

Turning to `COc1cccc(CNC(=O)CCC2CCCN(C(=O)c3ccc(OC)c(F)c3)C2)c1` (stereo not drawn), the “hERG current change (%, negative = inhibition) at 10uM” value is -9.79%.

In the case of `Cc1nc(NCCCO)c(C#N)c2c1COC(C)(C)C2`, the “hERG current change (%, negative = inhibition) at 10uM” value is given as -15%.

Turning to `CCNS(=O)(=O)c1ccc(CCC(=O)NCc2ccncc2)cc1`, the “hERG current change (%, negative = inhibition) at 10uM” value stood at 2.58%.

As to `O=Cc1ccc(-n2nncc2-c2ccc([N+](=O)[O-])cc2)cc1`, the “hERG current change (%, negative = inhibition) at 10uM” value is on record as -67.3%.

On to `O=C(NCC1(N2CCCCC2)CCCCC1)c1cccc(NS(=O)(=O)c2ccccc2)c1`, for which the “hERG current change (%, negative = inhibition) at 10uM” value is -64.4%.

For the compound `CCN1C(=O)C(CC(=O)Nc2ccc(OC)cc2)N(CCN2CCOCC2)C1=S` (stereo not drawn), the “hERG current change (%, negative = inhibition) at 10uM” value is given as -4.13%.

In the case of `CC(C)OCCCn1c(=NC(=O)c2cccs2)c(C#N)cc2c(=O)n3ccccc3nc21`, the “hERG current change (%, negative = inhibition) at 10uM” value is -77.6%.

Turning to `CCOCCn1c(COc2ccccc2)nc2ccccc21`, the “hERG current change (%, negative = inhibition) at 10uM” value was -33.6%.

For the compound `CC(=O)c1c(N2CCN(C(=O)c3ccco3)CC2)nc(=S)n(-c2ccccc2)c1C`, the “hERG current change (%, negative = inhibition) at 10uM” value is recorded as -1.95%.

`COc1ccc(/C=N/NC(=O)c2ccccc2)cc1OS(=O)(=O)c1ccccc1`: the “hERG current change (%, negative = inhibition) at 10uM” value is -3.53%.

Regarding `CN(C)CCNc1nc2c(c(=O)[nH]c(=O)n2C)n1CC(O)COc1ccc(Cl)cc1` (stereo not drawn), the “hERG current change (%, negative = inhibition) at 10uM” value was -20%.

As to `COc1ccc(CCN(C)CC(O)COC(c2ccc(F)cc2)c2ccc(F)cc2)cc1OC` (stereo not drawn), the “hERG current change (%, negative = inhibition) at 10uM” value was -79.2%.

With `CCn1c(CNC(=O)c2ccccc2Br)nnc1SCC(=O)NC1=NCCS1`, the “hERG current change (%, negative = inhibition) at 10uM” value is reported as 27.9%.

`C=CCn1c(COc2ccccc2)nnc1SC(C)C(=O)N/N=C/c1cc(Cl)ccc1O` (stereo not drawn): the “hERG current change (%, negative = inhibition) at 10uM” value is 0.335%.

Regarding `Cc1ccccc1C(OCCN(C)C)C1CCCCC1.O=C(O)C(=O)O` (stereo not drawn), the “hERG current change (%, negative = inhibition) at 10uM” value was -16.3%.

Consider `O=C(CC1C(=O)CCCC1=O)c1ccccc1`, for which the “hERG current change (%, negative = inhibition) at 10uM” value is 25.1%.

With `CCSc1nc2c(c(=O)[nH]c(=O)n2C)n1C/C=C(/C)Cl`, the “hERG current change (%, negative = inhibition) at 10uM” value is -17.2%.

As for `O=C(CN1CCN(S(=O)(=O)c2ccccc2F)CC1)Nc1ccccc1C(=O)c1ccccc1`, the “hERG current change (%, negative = inhibition) at 10uM” value was determined as -22.8%.

As for `CN1CCN(CC(=O)Nc2ccc([N+](=O)[O-])cc2Br)CC1`, the “hERG current change (%, negative = inhibition) at 10uM” value is reported as -70.9%.

For the compound `CN(CC(=O)Nc1c(Cl)cccc1Cl)C(=O)C1CCN(C(=O)Nc2ccccc2)CC1`, the “hERG current change (%, negative = inhibition) at 10uM” value was 11.5%.

Consider `c1ccc(-c2[nH]ncc2CN2CCN(Cc3ccc4c(c3)OCO4)CC2)cc1`, for which the “hERG current change (%, negative = inhibition) at 10uM” value is -37.9%.

In the case of `O=C(C1CCN(S(=O)(=O)c2ccc(Cl)cc2)CC1)N1CCN(c2ccccn2)CC1`, the “hERG current change (%, negative = inhibition) at 10uM” value was -64.7%.

Consider `CCOc1cc(CN2CCCC(N3CCN(c4ccc(F)cc4)CC3)C2)ccc1OC` (stereo not drawn), for which the “hERG current change (%, negative = inhibition) at 10uM” value is -62.7%.

Regarding `CC(=O)c1cnc(Nc2nc(C)c3ccccc3n2)nc1C`, the “hERG current change (%, negative = inhibition) at 10uM” value is recorded as 17.3%.

Consider `Cc1ccc(C(=O)OCC(=O)Nc2ccc3[nH]c(=O)[nH]c3c2)cc1S(=O)(=O)N1CCOCC1`, for which the “hERG current change (%, negative = inhibition) at 10uM” value was 4.19%.

Turning to `Cc1ccc(CNCCc2ccccc2F)cc1.Cl`, the “hERG current change (%, negative = inhibition) at 10uM” value was -31.8%.

As to `CC(C)N(N=Nc1ccc([N+](=O)[O-])cc1)C(C)C`, the “hERG current change (%, negative = inhibition) at 10uM” value was determined as 8.18%.

Take `Cc1cc(C)c2c(CN3CCOCC3)cc(=O)oc2c1`: the “hERG current change (%, negative = inhibition) at 10uM” value was found to be -7.28%.

For the compound `C=C[C@@]12CN(C)[C@H]3[C@H]1[C@@]1(C(=O)Nc4ccccc41)C1CC2[C@@H]3CO1`, the “hERG current change (%, negative = inhibition) at 10uM” value is reported as 13%.

On to `CCOC(=O)c1cc2c(=O)n3cccc(C)c3nc2n(CC(C)C)c1=NC(=O)c1ccco1`, for which the “hERG current change (%, negative = inhibition) at 10uM” value is reported as -69.7%.

In the case of `CC(=O)Nc1ccc(N2C(=O)c3ccc(C(=O)Nc4nnc(SCc5ccc(F)cc5)s4)cc3C2=O)cc1`, the “hERG current change (%, negative = inhibition) at 10uM” value amounted to 13.4%.

Take `Cc1c(C)c2c(OCC(=O)NCC(=O)NCC(=O)O)cc3c(c2oc1=O)CCC(C)(C)O3`: the “hERG current change (%, negative = inhibition) at 10uM” value was determined as 15.2%.

In the case of `CC(O)c1nc2ccccc2n1CC(=O)Nc1ccc(F)cc1Cl` (stereo not drawn), the “hERG current change (%, negative = inhibition) at 10uM” value was 14.2%.

Regarding `O=C(O)c1cc(-c2cccs2)nc2ccc(Br)cc12`, the “hERG current change (%, negative = inhibition) at 10uM” value is 21%.

As for `O=C(CCSc1ccc(F)cc1)Nc1ccc(-n2cnnn2)cc1`, the “hERG current change (%, negative = inhibition) at 10uM” value stood at -26.4%.

As for `Clc1ccc(SCCOCCN2CCOCC2)cc1.O=C(O)C(=O)O`, the “hERG current change (%, negative = inhibition) at 10uM” value is 1.54%.

With `CCN(CC)CCSc1nnc(Nc2ccccc2)n1-c1ccccc1`, the “hERG current change (%, negative = inhibition) at 10uM” value is reported as -75.9%.

In the case of `Clc1ccc2[nH]c3c(NCCN4CCOCC4)ncnc3c2c1`, the “hERG current change (%, negative = inhibition) at 10uM” value was -61.8%.

As for `O=C(Cn1c(=O)n(Cc2ccco2)c(=O)c2c3c(sc21)CCCCC3)Nc1ccccc1`, the “hERG current change (%, negative = inhibition) at 10uM” value is on record as 6.54%.

Take `CNC(=O)CCc1[nH]c2ccccc2c1Sc1ccccc1`: the “hERG current change (%, negative = inhibition) at 10uM” value was determined as 4.85%.

As for `CN(c1cccc(NC(=O)CCSc2ccccc2)c1)S(C)(=O)=O`, the “hERG current change (%, negative = inhibition) at 10uM” value is on record as -28.8%.

Turning to `O=C(CCCN1C(=O)c2ccccc2C1=O)NCCc1ccc(OC(F)F)cc1`, the “hERG current change (%, negative = inhibition) at 10uM” value was -65.3%.

Turning to `O/N=C/c1ccnc(SCc2ccccc2)n1`, the “hERG current change (%, negative = inhibition) at 10uM” value is reported as -12.1%.

On to `O=C(CCSc1ccccc1)Nc1ncccn1`, for which the “hERG current change (%, negative = inhibition) at 10uM” value is 14.9%.

Turning to `CSc1snnc1-c1ccccc1`, the “hERG current change (%, negative = inhibition) at 10uM” value is 25.6%.

Turning to `CCc1ccc(Nc2nnc(SCC(=O)c3c(N)n(C4CC4)c(=O)[nH]c3=O)s2)cc1`, the “hERG current change (%, negative = inhibition) at 10uM” value is reported as -17.7%.
